# A selection: hits, their analogues and other compounds. The true share with any hit is near 1.5%.
# BCLXL inh: inhibitors of human Bcl-xL | Q07817 | GST-Bcl-xL / FITC-Bim BH3 peptide fluorescence polarization | inhibition, % at 10.9 µM | actives 0.7% (n = 320,000) | AID 2129;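 active = inhibition above the mean of all tested compounds plus 3 SD, cutoff set per campaign, cut at about 30% in these data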;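 also: 0% = DMSO wells and 100% = unlabeled Bim-BH3 peptide competitor; inhibitors lower millipolarization by displacing the labeled peptide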
# Target sequence (Q07817 whole entry, looked up): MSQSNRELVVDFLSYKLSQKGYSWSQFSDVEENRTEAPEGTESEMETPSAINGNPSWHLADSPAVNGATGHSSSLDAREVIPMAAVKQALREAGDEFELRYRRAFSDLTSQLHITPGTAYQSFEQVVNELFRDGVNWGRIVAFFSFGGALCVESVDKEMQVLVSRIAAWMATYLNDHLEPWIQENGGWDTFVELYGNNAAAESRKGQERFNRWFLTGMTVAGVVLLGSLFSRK
# IDE cell activ: activators of human insulin-degrading enzyme in cells; P14735; HEK cells, FAbeta-B cleavage, fluorescence polarization; 0% vehicle, 100% cell-free pure enzyme wells; activation, % at 5.96 µM; actives 0.073% (n = 340,000); AID 493087;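 active = activation above the mean of all tested compounds plus 3 SD, set per screening campaign, cut at about 17% in these data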
# GLD-1 RNA inh: GLD-1-TGE RNA interaction inhibition (C. elegans). actives 0.44% (n = 320,000). inhibition, % at 5.96 µM. purified GLD-1 + fluorescein TGE RNA, fluorescence polarization;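 active = percent inhibition above a per-plate cutoff, the plate mean of test compounds plus 3 SD, cut at about 30% in these data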;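 also: 0% = DMSO wells with GLD-1 and probe and 100% = wells lacking GLD-1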
# MCL1-BIM inh: disrupts human MCL1 binding to BIM-BH3 peptide; Q07820; GST-MCL1 / FITC-Bim-BH3 fluorescence polarization; inhibition, % at 10.9 µM; actives 0.68% (n = 320,000);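 active = inhibition above the mean inhibition of all tested compounds plus 3 SD, set per campaign, cut at about 40% in these data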;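 also: 0% = DMSO wells and 100% = unlabeled Bim-BH3 peptide control; higher means more loss of mP so more displacement of Bim peptide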
# Target sequence (Q07820 whole entry, looked up): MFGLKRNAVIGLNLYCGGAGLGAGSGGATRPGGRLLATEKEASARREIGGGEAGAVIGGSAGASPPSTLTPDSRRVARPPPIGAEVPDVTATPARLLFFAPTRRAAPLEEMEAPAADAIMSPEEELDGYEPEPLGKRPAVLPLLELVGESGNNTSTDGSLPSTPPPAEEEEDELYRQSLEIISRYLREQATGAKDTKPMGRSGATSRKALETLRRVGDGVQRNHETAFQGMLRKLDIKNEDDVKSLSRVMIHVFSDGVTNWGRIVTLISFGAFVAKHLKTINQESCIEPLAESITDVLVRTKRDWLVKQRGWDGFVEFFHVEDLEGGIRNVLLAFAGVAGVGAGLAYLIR
# IDE inh: inhibitors of human insulin-degrading enzyme in cells; P14735; HEK cells, FAbetaB cleavage, fluorescence polarization; inhibition, % at 5.59 µM; actives 0.41% (n = 320,000); AID 434962;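 active = percent inhibition above the average of all tested compounds plus 3 SD, set per screening campaign, cut at about 16% in these data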;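 also: IDE supplied by intact live HEK cells; FP after avidin binding of uncleaved biotin substrate so inhibition keeps polarization high; 0% = DMSO wells and 100% = 60 µM reference IDE inhibitor Ii1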
# MEX-5 binding: C. elegans MEX-5 TCR-2 RNA binding activity. Q9XUB2. MEX-5/FITC-TCR2 RNA binding, fluorescence polarization; stronger effect = lower value. activity score (negative = inhibition of binding), % at 10 µM. actives 0.38% (n = 300,000);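 active = inhibition past about -25% in most replicates, and total fluorescence under double the plate's negative control median, limit read from the data; inconclusive = replicates evenly split on the limit, or fluorescence at least double controls; inactive = too little inhibition in most replicates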;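 also: 0% = DMSO and -100% = 5 µM competing unlabeled TCR2 RNA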
# IDE inh confirm: cellular human IDE inhibition, confirmation | shares compounds with IDE inh | HEK cells, FAbetaB cleavage, fluorescence polarization | inhibition, % at 5.59 µM | actives 51% (n = 1,200) | AID 435028;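 active = mean inhibition across triplicate wells above the cutoff set by the earlier primary insulin-degrading enzyme screen, cut at about 16% in these data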;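 also: 0% = DMSO wells and 100% = 60 µM reference IDE inhibitor Ii1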
# HEK cytotox: HEK cell cytotoxicity, counter-screen for IDE inhibitors; actives 28% (n = 1,200); inhibition, % at 5.59 µM; HEK293 cytotoxicity, ATP luminescence; shares compounds with IDE inh; in the data active = inhibition above about 22%;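 also: 0% = vehicle wells and 100% = reference cytotoxic drug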
# FP fluor counter: fluorescent artifact in IDE inhibitor FP assay; shares compounds with IDE inh; FP counterscreen for fluorescent artifacts, IDE probe project; IC50, µM; 30 tested, under 10 active; AID 588718; call rule not given here
# An asterisk follows results filed as active; u = inconclusive; x = no result given.
SMILES,BCLXL inh,IDE cell activ,GLD-1 RNA inh,MCL1-BIM inh,IDE inh,MEX-5 binding,IDE inh confirm,HEK cytotox,others
Nc1cc(S(=O)(=O)N2CCOCC2)ccc1Oc1cccc(Br)c1,x,-3,x,x,x,x,x,x,
Nc1nc(-c2ccccc2)cn1N,4,4,2,9,3,2,x,x,
COc1cc(/C=C(\C#N)c2nc3ccccc3[nH]2)cc(OC)c1O,-56,-94,-154,-95,92*,36,26*,8,
CCn1c(-c2ccc(-c3ccccc3)cc2)c[nH]c1=S,-29,-7,-2,-20,16*,0,-3,18,
O=C(Nc1cccc(C(F)(F)F)c1)c1csc(-c2cccc(C(F)(F)F)c2)n1,x,x,x,x,x,x,x,x,FP fluor counter=>55
O=S(=O)(c1ccccc1OC(F)(F)F)N1CCN(c2ccnc3cc(Cl)ccc23)CC1,2,-20,6,-2,15,0,x,x,
CC(OC(=O)c1nc(-c2ccccc2)n(-c2ccccc2)n1)C(=O)Nc1cc(Cl)cc(Cl)c1 (stereo not given),-1,2,3,-21,7,0,x,x,
N#CC1=C(N)NC(=S)C(C(N)=O)C1c1ccccc1F (stereo not given),11,-8,12,11,27*,-3,11,6,
COC(=O)C(Cc1ccc(O)cc1)NC(=O)C(CC(=O)OC(C)(C)C)NC(=O)OC(C)(C)C (stereo not given),1,2,0,0,-4,3,x,x,
CN(CC(=O)Nc1ccc2c(c1)CCC2)CC(=O)Nc1ccccc1Br,-2,-5,5,-3,19*,-1,4,8,
O=C(NNC(=O)c1cc(Br)c(Br)s1)c1ccncc1,4,2,1,2,-1,x,x,x,
O=C(c1cccc(Br)c1)N1CCCc2ccccc21,2,1,4,4,-4,0,x,x,
CCOc1cc(/C=C/C(=O)c2ccc(OC)c(CN3CCOCC3)c2)cc(Br)c1O,-5,-75,-32,-13,94*,22,150*,22*,
CCN1/C(=C/C(C)=O)Sc2ccc(OC)cc21,-1,7,0,2,2,0,x,x,
CCOC(=O)/C(=C\C=C1/Sc2cc(OCC)c(OCC)cc2N1CC)C(C)=O,-112,-149,-208,-211,128*,u,41*,35*,
CC(=O)Cn1cnc2c(sc3nc(C)cc(C)c32)c1=O,5,-1,3,2,11,-1,x,x,
CCCNC(=O)Cn1c(=O)/c(=C\c2ccc(-c3ccc([N+](=O)[O-])cc3)o2)s/c1=C\C(=O)C(C)(C)C,-11,-1,-67,-49,21*,-1,77*,18,
COc1ccc(Cl)cc1NC(=O)CN(C)C(=O)Cc1ccc2c(c1)CCC2,5,-8,4,0,18*,1,19*,13,
O=C(NCCC1=CCCCC1)Nc1ccc2nsnc2c1,6,-23,2,5,31*,0,17*,11,
Clc1ccc(NCc2cccnc2)cc1,3,5,1,-3,2,-1,x,x,
Cc1cc2nc(-c3ccc(SCc4ccc(C#N)cc4)nc3)[nH]c2cc1C,3,-10,6,2,17*,-1,4,20,
COc1cc(C(=O)N2CCN(C(=O)C3COc4ccccc4O3)CC2)cc(OC)c1OC (stereo not given),3,-15,-1,3,23*,-1,16,9,
O=C(N/N=C/c1cccnc1)c1cccc(NC(=O)c2cccc(Br)c2)c1,1,-14,-8,1,25*,-2,17*,8,
CCOc1ccc(CN(C)C(=O)CNC(=O)c2ccc3ccccc3c2)cc1OC,3,-6,10,5,17*,0,9,15,
Cc1noc(/C=C/N(C)C)c1S(=O)(=O)N1CCC(C(=O)NC(C)(C)C)CC1,-7,-2,4,-9,10,6,x,x,
SMILES,BCLXL inh,IDE cell activ,GLD-1 RNA inh,MCL1-BIM inh,IDE inh,MEX-5 binding,IDE inh confirm,HEK cytotox,others
Cc1nc(Nc2nc(CSc3nc4ccccc4[nH]3)cc(=O)[nH]2)nc2ccccc12,4,-38,1,-1,45*,4,10,42*,
O=C(C1CC1)N1CCN(c2ccnc3cc(Cl)ccc23)CC1,1,-31,2,4,22*,1,16*,13,FP fluor counter=>55
CC(Sc1nnc(Cc2ccccc2)o1)C(=O)NC1(C#N)CCCCC1 (stereo not given),x,4,4,x,-2,x,x,x,
CCOC(=O)C1=C(CSc2nc3c(cc2C#N)CCC3)OC(N)=C(C#N)C1c1ccccc1 (stereo not given),13,-8,-68,6,17*,-1,0,8,
O=C(CSc1nnc(-c2cccc(Cl)c2)n1Cc1ccco1)Nc1ccc2cn[nH]c2c1,x,x,x,x,x,x,x,x,FP fluor counter=>55
COc1cc(NC(=O)CSc2ncnc3sc4c(c23)CCCC4)c(C(=O)O)cc1OC,5,2,-4,4,0,0,x,x,
CC(C)Oc1ccc(C2CC(=O)N(c3cccc(Br)c3)C2=O)cc1 (stereo not given),-1,x,2,2,1,2,x,x,
FC(F)(F)c1cccc(-c2nc3nc(Cl)c(Cl)nc3[nH]2)c1,29,3,20,32,-1,-6,x,x,
COc1cccc(C(=O)NCCSCc2c(F)cccc2Cl)c1,6,-1,6,2,1,2,x,x,
CCCCc1nnc(NC(=O)Cc2ccc(S(=O)(=O)N3CCOCC3)s2)s1,6,3,16,2,3,x,x,x,
O=c1[nH]c(CSc2nnc3ccccn23)nc2ccccc12,8,-3,-3,8,2,2,x,x,
COC(=O)[C@@]1(Cc2ccc(F)cc2)[C@H]2c3cc(C(=O)N4CCCC4)n(CCc4ccccn4)c3C[C@H]2CN1C(=O)c1ccccc1,7,x,6,-1,2,x,x,x,
O=C1CC(N2CCN(S(=O)(=O)c3ccccc3F)CC2)C(=O)N1c1ccccc1F (stereo not given),x,1,x,x,x,x,x,x,
CCOc1ncccc1C(=O)OCC(=O)NC1CCCCCC1,x,0,x,x,x,x,x,x,
COc1ccccc1NC(=O)N1CCN(c2ccnc3cc(Cl)ccc23)CC1,4,-28,-5,2,23*,4,15,12,
CC(C)(C)CN1CCN(Cc2c[nH]c3ccccc23)CC1CCO (stereo not given),x,-3,x,x,x,2,x,x,
Cc1cc(C)c2c(N)c(C(=O)Nc3nccs3)sc2n1,6,-4,7,5,6,-1,x,x,
